The record followed here is article PMC4552634, “A New Set of Chemical Starting Points with Plasmodium falciparum Transmission-Blocking Potential for Antimalarial Drug Discovery” (PLoS ONE, 2015).

The whole screen tested about 13,000 compounds, of which about 3,200 (25%) showed an effect of 50% or more. This is one part of the list.

For the assay, the system named is P. falciparum stage V gametocytes. On the set-up: BacTiter-Glo ATP luminescence viability of purified stage V gametocytes in 384-well plates, per cent inhibition versus DMSO. As to conditions: 48 h, 5 µM; inhibitor.
In the case of `CC1CC(C)CN(CC(O)CNC(=O)Nc2ccc(Br)cc2)C1` (stereo not drawn) [TCMDC-134636], the “% Inhibition” value is 5.991%.

As to `CCCCN(CCCC)CCCN(CCCN(CCCC)CCCC)c1cc(C)nc(Nc2ccc(Br)cc2)n1` [TCMDC-138004], the “% Inhibition” value is 92.54%.

For `COc1ccc2cc(C(=O)Nc3ccc4c(c3)CCN(C3CCC3)CC4)ccc2c1` [TCMDC-136082], the “% Inhibition” value is given as -6.595%.

As to `COc1ccc(NC(=O)c2ccc(-c3cccc(OCc4ccccc4)c3)cc2)cc1N1CCN(C)CC1` [TCMDC-138991], the “% Inhibition” value is given as -59.54%.

With `C=CCc1ccc(C[C@H](NC(=O)OC(C)(C)C)C(=O)OC)cc1` [TCMDC-138140], the “% Inhibition” value is recorded as 103.3%.

Consider `O=C(Nc1cccc(-c2nn3ccccc3c2-c2ccnc(Nc3ccccc3)n2)c1)c1c(F)cccc1F` [TCMDC-135526], for which the “% Inhibition” value is on record as -37.81%.

With `O=S(=O)(c1cccc(F)c1)c1ccc(Nc2ncnc3cc(Br)sc23)cc1Cl` [TCMDC-135626], the “% Inhibition” value is 18.51%.

As for `O=C(/C=C/c1ccc(Cl)c(Cl)c1)NCCCCCN1CCCC(C(=O)Nc2ccc(F)c(Cl)c2)C1` (stereo not shown) [TCMDC-136114], the “% Inhibition” value is listed as -6.866%.

With `O=C(Nc1ccc(OC2CCN(Cc3ccc(F)cc3)C2)cc1)c1ccco1` (stereo not drawn) [TCMDC-133758], the “% Inhibition” value is given as 44.14%.

On to `COc1cc2nc(NCCc3ccccc3)nc(NCc3nccs3)c2cc1OC` [TCMDC-135436], for which the “% Inhibition” value turned out to be 24.41%.

As to `Cc1cc(N[C@@H](CC(C)C)C(=O)Nc2ccccc2)nc(NCCc2ccccc2)n1` [TCMDC-134780], the “% Inhibition” value is reported as 99.12%.

Regarding `CCOC(=O)/C(=N\OC(C)(C)C(=O)NCc1ccc(O)c(O)c1)c1csc(NC(c2ccccc2)(c2ccccc2)c2ccccc2)n1` [TCMDC-132099], the “% Inhibition” value is -13.25%.

Regarding `CCC(C)CNC(=O)CN1CN(c2ccccc2)C2(CCN(C(=O)c3ccc(Br)cc3)CC2)C1=O` (stereo not drawn) [TCMDC-125167], the “% Inhibition” value was -9.167%.

For the compound `C[C@H]1CN(Cc2cccc(-c3cc(CNC(=O)c4cccc(CC5CCN(C)CC5)c4)ccc3F)c2)CCN1C` [TCMDC-136349], the “% Inhibition” value worked out at 103.8%.

As for `O=C(Nc1ccc(-c2cccc(-c3nc4ccccc4[nH]3)c2)cc1)Nc1ccc(Cl)c(Cl)c1` [TCMDC-133284], the “% Inhibition” value is -10.68%.

`Cc1c(-c2cccc(Br)c2)[nH]c2nc(N)nc(N)c12` [TCMDC-137836]: the “% Inhibition” value is given as -91.89%.

For the compound `COC(=O)c1cccc(NC(=O)NC2CCN(c3ccnc(Nc4cc(OC)c(OC)c(OC)c4)n3)C2)c1` (stereo not drawn) [TCMDC-133630], the “% Inhibition” value is given as -28.99%.

`N#Cc1ccc2c(c1)CCN(CCC1CCC(NC(=O)/C=C/c3nc4ccccc4s3)CC1)CC2` (stereo not shown) [TCMDC-139686]: the “% Inhibition” value is on record as -32.82%.

On to `O=C(Nc1ccc(Cn2ncc(N3CCCNCC3)c(Cl)c2=O)cc1)Nc1cccc(C(F)(F)F)c1` [TCMDC-141925], for which the “% Inhibition” value turned out to be -42.22%.

`N=C1N=C(N)NC2(CCCCC2)N1OCC1CCCCC1` [TCMDC-131617]: the “% Inhibition” value is -29.76%.

As for `NC(=NCc1ccccc1)Nc1cccc(Cc2ccccc2)n1` [TCMDC-138951], the “% Inhibition” value amounted to 107.9%.

As for `Cc1cccc(-c2nn(-c3ccccc3)cc2C(=O)Nc2nnc(C)o2)c1` [TCMDC-125039], the “% Inhibition” value was found to be -1.826%.

Take `COc1cccc(C2C(C(=O)Nc3ccccc3)=C(C)N=c3sc(=Cc4ccc(O)cc4)c(=O)n32)c1` (stereo not drawn) [TCMDC-125613]: the “% Inhibition” value turned out to be -17.06%.

Regarding `CO/C(=C\C=C\c1cc2cc(Cl)c(Cl)cc2[nH]1)C(=O)NC1CCN(CCOc2ccccc2)CC1` [TCMDC-139454], the “% Inhibition” value is reported as 27.46%.

Turning to `O=C(NCCCCCN1CCCN(C(=O)Nc2ccc(Cl)c(C(F)(F)F)c2)CC1)C1CC1c1ccc(Cl)c(Cl)c1` (stereo not shown) [TCMDC-136255], the “% Inhibition” value is reported as -20.94%.

As for `CC(C)C(=O)NC(Nc1ccc([N+](=O)[O-])cc1)C(Cl)(Cl)Cl` (stereo not shown) [TCMDC-125799], the “% Inhibition” value is given as 71.39%.

For `Cc1nc(-c2cccc(C(F)(F)F)c2)n2nc(Nc3ccc(OCCN4CCCC4)cc3)ncc12` [TCMDC-138911], the “% Inhibition” value is on record as 108.6%.

Turning to `CCN(CC)CCN(Cc1ccc(-c2ccc(C(F)(F)F)cc2)cc1)C(=O)Cn1c(CCc2cccc(C#N)c2)nc(=O)c2ccccc21` [TCMDC-140980], the “% Inhibition” value was found to be 54.63%.

`Cc1ccc(CN2CCN(Cc3cccc(NC(=O)c4cccs4)c3)CC2)cc1C` [TCMDC-141888]: the “% Inhibition” value is recorded as 86.1%.

Regarding `Cc1ccccc1OCC(=O)Nc1ccc(-c2nc3cc4ccccc4cc3[nH]2)cc1` [TCMDC-125670], the “% Inhibition” value is reported as 10.69%.

`COc1ccc(CNCc2ccccc2)cc1-c1ccc(S(=O)(=O)NCCN2CCCC2)cc1` [TCMDC-132247]: the “% Inhibition” value stood at 102%.

On to `Cc1cc(-c2cccc(CNC3CCN(C)CC3)c2)ccc1S(=O)(=O)NCCc1ccccn1` [TCMDC-132381], for which the “% Inhibition” value is 33.36%.

`Cc1ccc(CON2C(N)=NC(N)=NC23CCCCC3)c2ccccc12` [TCMDC-131589]: the “% Inhibition” value is given as 35.49%.

As for `c1ccc(CCNc2ncnc3c2[nH]c2ccccc23)cc1` [TCMDC-124578], the “% Inhibition” value was -4.873%.

Regarding `O=C(N[C@@H](Cc1ccccc1)C(=O)NC1CCCc2ccccc21)c1ccc(O)c(-c2cccc(C(F)(F)F)c2)c1` (stereo partly shown) [TCMDC-140820], the “% Inhibition” value is on record as 23.49%.

As for `CCCC(C)Nc1nc(C)cc(N[C@@H](CC(C)C)C(=O)NCCc2ccccc2)n1` (stereo partly shown) [TCMDC-134769], the “% Inhibition” value is on record as -46.8%.

Regarding `COc1ccc2nccc([C@@H](O)CN3CCC(NCc4cc5cc([N+](=O)[O-])ccc5[nH]4)CC3)c2c1` [TCMDC-140693], the “% Inhibition” value is reported as 14.13%.

Turning to `Cc1cc(NC(=O)c2ccc(S(=O)(=O)N(Cc3ccccc3)C(C)C)cc2)no1` [TCMDC-123547], the “% Inhibition” value came out at -7.124%.

Regarding `O=C(c1ccc(-c2ccc(-c3nc4cc(C(F)(F)F)ccc4[nH]3)s2)cc1)N1CCCCC1CN1CCC(O)C1` (stereo not shown) [TCMDC-132342], the “% Inhibition” value is reported as -28.43%.

As to `CCCNCc1ccc(-c2ccc(CN(Cc3ccc4c(c3)OCO4)C(=O)Cc3cccnc3)cc2)nc1` [TCMDC-141529], the “% Inhibition” value worked out at 106.5%.

For `COc1ccc(N(c2nc(-c3cc(Cl)ccc3Cl)cs2)C2CCNCC2)cc1` [TCMDC-136654], the “% Inhibition” value is reported as 103.4%.

Turning to `Cc1cc2ncn(-c3nccc(NCc4ccc(F)cc4)n3)c2cc1C` [TCMDC-135877], the “% Inhibition” value was 11.81%.

Consider `Cc1cc(N[C@@H](Cc2ccccc2)C(=O)NCc2cccc(F)c2)nc(NCC2CCCCC2)n1` [TCMDC-134928], for which the “% Inhibition” value is 5.769%.

Take `CNC(=O)COc1ccc(Nc2nnc(-c3ccc(C)c(S(=O)(=O)NCC4CCCO4)c3)c3ccccc23)cc1` (stereo not drawn) [TCMDC-125616]: the “% Inhibition” value was 3.105%.

For `CS(=O)(=O)NCCCNCc1cccc(-c2cccc(-c3nc4cc(C(F)(F)F)ccc4[nH]3)c2)c1.O=C(O)C(F)(F)F` [TCMDC-133086], the “% Inhibition” value is on record as -10.1%.

Regarding `COc1cc(C(C)C)nc2ccc(NC(=O)c3ccc(C(=O)Nc4ccc5nc(C(C)C)cc(OC)c5c4)cc3)cc12` [TCMDC-140150], the “% Inhibition” value is reported as 33.52%.

Take `CC(=O)Nc1ccc(C(=O)Nc2cccc(-c3ccc(-c4nc5ccccc5[nH]4)cc3)c2)cn1` [TCMDC-136827]: the “% Inhibition” value amounted to 76.21%.

Turning to `N#Cc1cccc(C(=O)N2CCOC(CCN3CCC(c4ccccc4)CC3)(c3ccc(Cl)c(Cl)c3)C2)c1` (stereo not drawn) [TCMDC-135335], the “% Inhibition” value is recorded as 20.78%.

In the case of `Cc1cc(C)c(NC(=O)N2CCCN(CCCCCNC(=O)/C=C/c3ccc(Cl)c(Cl)c3)CC2)c(C)c1` [TCMDC-135753], the “% Inhibition” value is listed as 28.16%.

In the case of `COc1cc(NC(=O)c2ccc3oc4ccccc4c3c2)ccc1OCCN1CCCCC1` [TCMDC-140701], the “% Inhibition” value was -7.89%.

With `CCCCC1(c2ccc(F)cc2)NC(=O)N(CC(=O)c2cc(C)n(Cc3ccco3)c2C)C1=O` (stereo not drawn) [TCMDC-125119], the “% Inhibition” value was 0.3946%.

As for `O=C(/C=C/c1ccc(Cl)c(Cl)c1)NCCCCCN1CCC(NC(=O)Nc2cccc(Cl)c2F)CC1` [TCMDC-135721], the “% Inhibition” value is recorded as -53.7%.

Take `Fc1ccc2nc(-c3cccc(-c4cccc(CNCCc5ccncc5)c4)c3)[nH]c2c1` [TCMDC-132857]: the “% Inhibition” value is recorded as -45.49%.

Regarding `CCCC(=O)c1cnc2c(I)cccc2c1Nc1ccccc1C` [TCMDC-138960], the “% Inhibition” value came to -3.378%.

With `CCCCCN1CCCC(NS(=O)(=O)c2ccc(C(=O)Nc3cccc(C(F)(F)F)c3)cc2)C1` (stereo not shown) [TCMDC-132774], the “% Inhibition” value is -2.262%.

With `Cc1cccc(-c2nc3cc(NC(=O)c4ccc([N+](=O)[O-])o4)ccc3o2)c1` [TCMDC-123925], the “% Inhibition” value stood at 17.49%.

`CCN1CCN(CCCCNc2c3ccccc3nc3ccccc23)CC1` [TCMDC-137570]: the “% Inhibition” value is 80.96%.

As for `Nc1ccc2[nH]cc(C3CCN(CC4CCC(NC(=O)/C=C/c5ccccc5Cl)CC4)CC3)c2n1` (stereo not drawn) [TCMDC-140063], the “% Inhibition” value stood at 106.2%.

In the case of `CCCCCc1cnc2nc(N)nc(N)c2c1` [TCMDC-137922], the “% Inhibition” value is reported as -4.326%.

As for `CN1CCCN(Cc2cccc(-c3ccc(NC(=O)c4cccc(Cl)c4)cc3)c2)CC1` [TCMDC-132664], the “% Inhibition” value is reported as 44.2%.

Turning to `COc1ccc(-c2cccc(NC(=O)c3cccc(C#N)c3)c2)cc1CNC(C)C` [TCMDC-132622], the “% Inhibition” value was found to be 84.95%.

As for `O=C(C=Cc1ccc(F)c(Br)c1)N1CCC(CN2CCC(c3c[nH]c4ccccc34)CC2)CC1` [TCMDC-139914], the “% Inhibition” value is on record as -25.75%.

For `Cc1cc(N2CCCN(CC3CCCCC3)CC2)nc(Nc2ccc(Br)cc2)n1` [TCMDC-137133], the “% Inhibition” value is on record as -10.88%.

Take `O=C(Nc1cccc([N+](=O)[O-])c1)Nc1cccc(C(F)(F)F)c1` [TCMDC-123674]: the “% Inhibition” value is -87.02%.

Regarding `CC(C)(C)c1cc(C(=O)N2CCN(c3ccc(C(F)(F)F)cn3)CC2)n(Cc2ccc(F)cc2)n1` [TCMDC-123791], the “% Inhibition” value came to 22.03%.

For `COc1ccc(CN(C)CCCc2ccc(NC(=O)c3cccc4c(=O)c5cccc(F)c5[nH]c34)cc2)cc1OC` [TCMDC-131964], the “% Inhibition” value is listed as 81.66%.

In the case of `N#CC1(CCCNCCc2ccc(O)cc2)CCCc2c(O)cccc21` (stereo not drawn) [TCMDC-137732], the “% Inhibition” value was -11.73%.

On to `c1cncc(CN2CCN(Cc3ccc(-c4ccc(-c5nc6ccccc6[nH]5)s4)cc3)CC2)c1` [TCMDC-136765], for which the “% Inhibition” value is recorded as 62.12%.

Turning to `O=C(Nc1ccc(C(=O)OCC2CCCN3CCCCC23)cc1)c1ccc(Cl)c(Cl)c1` (stereo not drawn) [TCMDC-124027], the “% Inhibition” value is listed as 3.603%.

As for `Cc1cccc2nc(-c3cccc(-c4ccc(C(=O)NCc5ccccc5S(C)(=O)=O)cc4)c3)[nH]c12` [TCMDC-132505], the “% Inhibition” value was 5.091%.

What is called % Inhibition is the drop in the measured response relative to a control, in per cent.
